Source: PubChem BioAssay (National Center for Advancing Translational Sciences (NCATS))
This is a sample that favours compounds with a hit; in the whole collection about 5.3% have one here.
Tau fluor counter: counter-screen for tau fibril formation inhibitors. AID 1463. 280,000 compounds, 0.93% hits. Potency, µM (top dose mostly 57.7 µM), without a hit: top-dose activity change, negative = decrease. tau K18 P301L Alexa594 fluorescence, heparin fibrillization; further: potency means the concentration at half of the fitted maximal effect; nearly all actives have a fitted effect of over 55% in size
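Human tau K18 P301L (15 uM unlabeled, 0.24 uM Alexa 594-labeled) in 100 mM sodium acetate pH 7 with 20 uM heparin, 6 hr at 37 C. ThT 30 uM added, 1 hr ambient; Alexa 594 FP and total fluorescence read at 555/632 nm.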
JMJD2E inh: JMJD2E (human) inhibition; JMJD2E catalytic domain, FDH-coupled NADH fluorescence (FDH is formaldehyde dehydrogenase); AID 2147; B2RXH2; Potency, µM (series often up to 57.1 µM), for the others: top-dose activity change, negative = inhibition, usual class: inhibitors; 230,000 compounds, 1.6% hits; active means well fitted inhibition curve with a large enough effect, not every such curve was filed as active; inconclusive means small, poorly fitted or top-dose-only effect, or another doubt; inactive means no such curve, though single readings can be large or run the other way;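 further: potency means the concentration at half of the fitted maximal effect; 0% = wells with enzyme and -100% = buffer wells without enzyme; nearly all actives have a fitted effect of over 50% in size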
Target sequence (B2RXH2 1-337 limits assumed): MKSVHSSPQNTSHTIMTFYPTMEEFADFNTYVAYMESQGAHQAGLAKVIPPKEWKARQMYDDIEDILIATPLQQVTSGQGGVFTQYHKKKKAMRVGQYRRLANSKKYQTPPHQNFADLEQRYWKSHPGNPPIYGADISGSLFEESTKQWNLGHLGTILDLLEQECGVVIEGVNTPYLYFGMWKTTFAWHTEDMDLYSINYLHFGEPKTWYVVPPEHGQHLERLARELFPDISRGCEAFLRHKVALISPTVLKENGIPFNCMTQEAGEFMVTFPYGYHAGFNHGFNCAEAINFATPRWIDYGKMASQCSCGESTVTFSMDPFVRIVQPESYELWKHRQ
FBPA coupling cs: counter-screen for Giardia aldolase inhibitors: coupling enzyme system | 290,000 compounds, 0.67% hits | AID 2472 | activity change, negative = inhibition, % at 58.2 µM, hits read low | coupling enzyme system counterscreen, AmpLite Red fluorescence; in the data active means activity change below about -30%
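Fluorescence at 525 nm excitation and 598 nm emission measured inhibition of the coupled detection system without aldolase. Compounds (at 57.5 uM final) were preincubated 10 min at room temperature with coupling enzyme reagent before a 20 min substrate/AmpLite Red step.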
Tau fibril FP: inhibitors of human tau fibril formation; K18 P301L tau heparin fibrillization, Alexa594 FP, 6 h; Potency, µM (series often up to 57.7 µM), inactives show at the highest dose activity, negative = inhibition, most hits filed as inhibitors; 280,000 compounds, 0.39% hits; AID 1468; further: potency means the concentration at half of the fitted maximal effect; nearly all actives have a fitted effect of over 55% in size
Target sequence (P10636 561-689 P618L limits assumed): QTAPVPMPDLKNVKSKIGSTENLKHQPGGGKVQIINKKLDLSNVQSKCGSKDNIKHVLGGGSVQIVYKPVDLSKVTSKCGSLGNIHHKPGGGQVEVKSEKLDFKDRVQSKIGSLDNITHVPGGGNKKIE
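Read-out: fluorescence polarization of Alexa 594-labeled tau (0.24 uM), 555 nm excitation, 632 nm emission. Mixtures held 15 uM unlabeled K18 P301L, compound and 20 uM heparin, pH 7 acetate buffer, incubated 6 hr at 37 C.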
Tau ThT inhib: inhibitors of human tau fibril formation, thioflavin T binding; recombinant tau K18 P301L (four-repeat tau fragment), heparin-induced fibrillization, ThT fluorescence; Potency, µM (top dose mostly 57.4 µM), for inactives: at the top dose activity, negative = inhibition, hits mostly inhibitors; 270,000 compounds, 2.1% hits; further: potency means the concentration at half of the fitted maximal effect; nearly all actives have a fitted effect of over 55% in size
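K18 P301L tau (15 uM + 0.24 uM Alexa 594-tagged), heparin 20 uM, NaOAc pH 7, 6 h 37 C; ThT 30 uM, 1 h RT, ex 450/em 510 nm.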
Sfp inh: blocks B. subtilis Sfp PPTase activity | 310,000 compounds, 3.5% hits | Potency, µM, for inactives: largest response in the series, negative = inhibition, actives largely listed as inhibitors | Biochemical Sfp PPTase activity, qHTS | Q9F4F7;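 further: the enzyme is Sfp with the accession as filed and its product quenches rhodamine fluorescence; potency means the concentration at half of the fitted maximal effect; 0% = enzyme reaction without inhibitor and -100% = no enzyme wells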
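Fluorescence-quenching assay: 15 nM Sfp-PPTase preincubated 15 min at room temperature with compound, then 5 uM rhodamine-CoA and 12.5 uM BHQ-2-labelled YbbR peptide added. Fluorescence (ex 525/em 598 nm) read at start and after 30 min; difference gives rate.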
An asterisk follows results filed as active; ? = inconclusive; nt = no result shown; ! = not active in a repeat; [ ] = dose if it differs, or a comment. Unless noted, the call rests on the fitted dose curve; in most records, active means well fitted curve in the direction sought with a large enough effect; inconclusive means small, poorly fitted or top-dose-only effect, or another doubt; inactive means no such curve, though single readings can be large; an effect the other way counts as inactive or inconclusive. Unless noted, on the % scale 0 is the no-effect control and ±100 the full control effect.

SMILES | Tau fluor counter | JMJD2E inh | FBPA coupling cs | Tau fibril FP | Tau ThT inhib | Sfp inh
CCOC(=O)c1c(-n2c(C)cc(C=C3C(=O)NC(=O)NC3=O)c2C)sc2c1CCCC2 | -20% | -7% | 3 | -9% | ? | -28%
CN1C(=O)CCS(=O)(=O)[C@@H]1c1ccc(Cl)cc1 | nt | 0%[25.5 µM] | 0 | nt | nt | 14%
Fc1ccc(CNCCc2ccc3c(c2)OCO3)cc1 | nt | nt | 1 | nt | nt | -4%
C[C@H](CCC(=O)O)C[C@H](C)C[C@H](C)C(=O)/C=C(\O)[C@H](C)C[C@H](C)C/C=C/[C@@H](C)[C@@H](O)[C@@H](C)[C@@H](O)C[C@@H]1CC[C@@](C)([C@H]2CC[C@@](C)([C@@H](C)O)O2)O1 | ? | nt | 5 | 5% | ? | 2%
O=c1[nH]c(=S)[nH]c(O)c1N=Nc1ccc(-c2ccccc2)cc1[N+](=O)[O-] | ? | -2% | 4 | -11% | 4µM* | 79µM*
COc1ccc(OCCOc2cccc(C=C3C(=O)NC(=O)NC3=O)c2)cc1 | nt | nt | 4 | nt | nt | -86%
Cc1cc(SCC(=O)N/N=C/c2ccco2)nc2ccccc12 | -11% | -10% | -32* | -2% | ? | 5%
CC/C(=N\Nc1cccc2ccccc12)c1c(O)[nH]c(=O)[nH]c1=O | ? | ? | -10 | ? | 28µM* | ?
COc1ccc(C[C@@H]2NC[C@H](O)[C@@H]2OC(C)=O)cc1 | nt | -1%[25.5 µM] | 0 | nt | nt | 9%
CC1=NN(c2ccccc2)C(=O)C1/C=C1/C(=O)NC(=O)N(c2cc(C)cc(C)c2)C1=O (stereo not given) | -26% | -9% | 14 | -12% | 11µM* | 3%
Cc1ccc2c(c1)Cc1c(C(=O)NN3CCCCC3)nn(-c3ccc(Cl)cc3Cl)c1-2 | nt | nt | -19 | nt | nt | ?
CC(C)(C)OC(=O)N1CC[C@H]1COc1cnc[c]([Sn]([CH3])([CH3])[CH3])c1 | -7%[11.6 µM] | nt | 2 | 0%[11.6 µM] | -3%[11.5 µM] | 12%
CC(C)[C@H](NC(=O)[C@H](CC(=O)O)NC(=O)[C@H](Cc1ccccc1)NC(=O)[C@@H](C)NC(=O)[C@@H](N)Cc1ccc(O)cc1)C(=O)N[C@H](C(=O)NCC(N)=O)C(C)C | nt | nt | -3 | nt | nt | -14%
Cc1cc(OC(=O)N(C)C)nn1C(=O)N(C)C | nt | nt | -1 | nt | nt | -11%
Cc1ccc(NC(=O)c2cnc3sc(N4CCOCC4)nn3c2=O)cc1N(C)C | -14% | nt | nt | 0% | ? | nt
CC[C@@]1(O)C(=O)OCc2c1cc1n(c2=O)Cc2cc3cc(O)ccc3nc2-1 | 0% | 14% | -1 | 11% | -5% | -6%
CCOC(=O)C1CCN(/C=C2\C(=O)NC(=S)N(CC)C2=O)CC1 | 5% | 0% | 3 | 4% | 7% | 79µM*
Cc1cc(/C=C2/C(=O)NC(=O)N(Cc3ccco3)C2=O)c(C)n1-c1ccccc1O | ? | 32µM* | 4 | -14% | ? | 6%
COc1ccc(/C=C/c2nc(-c3ccccc3O)n(-c3ccccc3)n2)cc1OC | ? | nt | nt | ? | -15% | nt
COc1cccc2c1cc([N+](=O)[O-])c1c(C(=O)O)cc3c(c12)OCO3 | ? | 7% | 15 | -2% | 14µM* | -26%
CC(=O)[C@H]1CC[C@H]2C3CC[C@H]4C[C@](C)(O)CC[C@]4(C)C3CC[C@]12C (stereo not given in full) | nt | nt | -2 | nt | nt | 2%
Cc1cc(C=C2C(=O)N(C)C(=S)N(C)C2=O)c(C)n1C1CCCC1 | ? | -4% | -3 | ? | 25µM* | 56µM*
c1ccc(SSc2ccccc2)cc1 | -19% | -14% | 5 | 13µM* | 25µM* | ?
O=C1NC(=S)NC(=O)C1=Cc1ccc(Br)s1 | nt | nt | 0 | nt | nt | 16µM*
CCCc1cc2c(n1Cc1cccc(Cl)c1)C(C)C1CN(C(=O)c3ccccc3)C(C)(C(=O)OC)C21 (stereo not given) | -10% | -7% | -10 | -7% | ? | -3%
COc1ccc(OC)c(N2C(=O)NC(=O)/C(=C\c3ccc([N+](=O)[O-])s3)C2=O)c1 | ? | 22µM* | -20 | ? | 11µM* | 22µM*
C=CCN1C[C@H](C)N([C@H](c2ccc(C(=O)N(CC)CC)cc2)c2cccc(O)c2)C[C@H]1C | -7% | 8% | 0 | -3% | -11% | -5%
CC[C@H](/C=C/[C@@H](C)[C@H]1CC[C@H]2C3CC=C4C[C@@H](O)CC[C@]4(C)C3CC[C@]12C)C(C)C (stereo not given in full) | 5% | -1% | 0 | 5% | 7% | 34%
